# Measurements reported in the supplement of paper PMC12669797.
# Where “and” joins values, the source holds several entries; their conditions need not be identical. Equal values may be shown once. Where a name gives a salt, the structure may show the parent alone. ± gives the standard deviation of the averaged measurements.
# Tested on: ES2
# Test: cell viability relative to DMSO control (MTS) (fraction of DMSO control); higher = more viable cells / less growth inhibition
# Settings: 10 µM; 48 h
# Summary of the method: (§1)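 Viability values are fractions of the vehicle-treated control. They come from an MTS assay run per the manufacturer's instructions on TOV-21G and ES2 clear cell carcinoma cells, seeded at 5000 cells per well in 96-well plates. Each compound of a 367-member […] library was added at 10 µM final after 24 h of growth, and the readout was taken after a further 48 h.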
row,SMILES,cell viability
1,CC1(C)CCC(C)(C)c2cc(NC(=O)c3ccc(C(=O)O)cc3)ccc21 [tamibarotene],1.16
2,CC(=O)N[C@@H](CSC(=O)[C@]1([C@@H](O)C(C)C)NC(=O)[C@H](C)[C@@H]1O)C(=O)O [Lactacystin],0.637
3,CCCCC(=O)Oc1ccccc1C(=O)O [Valeryl salicylate],0.917
4,CCCOc1ccccc1-c1nc2[nH]nnc2c(=O)[nH]1 [Zaprinast],0.909
5,CS(=O)(=O)c1ccc(C(=O)Nc2ccc(Cl)c(-c3ccccn3)c2)c(Cl)c1 [Vismodegib],0.967
6,CCOC(=O)C1=C(N)Oc2ccc(Br)cc2C1C(C#N)C(=O)OCC (configuration not stated),1.04
7,CCN(CC)CC(=O)Nc1c(C)cccc1C [Lidocaine],1.1
8,O=c1cc(N2CCOCC2)oc2c(-c3ccccc3)cccc12,0.666 and 0.627
9,COc1ccc(OC)c2c(=S)c3ccccc3[nH]c12,1.35
10,COc1c(C=O)c(O)cc2c1C(=O)c1ccccc1C2=O [Damnacanthal],1.05 ± 0.021
11,CC(C)C(C(=O)O)N1C(=O)C(=Cc2ccc(Br)cc2)SC1=S (configuration not stated),1.11
12,"CC/C(=C(\c1ccccc1)c1ccc(OCCN(C)C)cc1)c1ccccc1 [Tamoxifen, citrate]",1.34
13,CC(=N)NCc1cccc(CN)c1,1.15
14,N#CC(=C(/N)Sc1ccccc1N)/C(C#N)=C(/N)Sc1ccccc1N,0.685 and 0.748
15,Nc1nc2c(nc(Sc3ccc(Cl)cc3)n2C2O[C@@H]3CO[P+](O)(S)OC3[C@@H]2O)c(=O)[nH]1 (some centres not stated),1.02 ± 0.17
16,CC(C)(C)c1cc(O)ccc1O [t-Butylhydroquinone (BHQ)],0.939
17,COC(=O)CNC(=O)C(=O)OC [Dimethyloxalylglycine],1.23
18,NC(=O)Nc1sc(-c2ccccc2)cc1C(N)=O [IKK-2 inhibitor VI],0.555

row,SMILES,cell viability
1,O=Cc1ccc(N2CCOCC2)cc1O,1.07
2,CC(C)C(=O)Nc1ccc([N+](=O)[O-])c(C(F)(F)F)c1 [Flutamide],0.917
3,CN(C)CC(=O)Nc1ccc2[nH]c(=O)c3ccccc3c2c1,0.788
4,c1ccc2c(-c3cnn4cc(-c5ccc(N6CCNCC6)cc5)cnc34)ccnc2c1,0.267
5,C[C@@H](N)[C@H]1CC[C@H](C(=O)Nc2ccncc2)CC1,1.09 and 0.911
6,COc1ccc(COc2ccc(Cc3cnc(N)nc3N)cc2OC)cc1 [cFMS Receptor Tyrosine Kinase Inhibitor],0.942
7,C[n+]1ccc(-c2c3nc(c(-c4cc[n+](C)cc4)c4ccc([nH]4)c(-c4cc[n+](C)cc4)c4ccc([nH]4)c(-c4cc[n+](C)cc4)c4nc2C=C4)C=C3)cc1,0.933
8,CCN(CC)CCNC(=O)c1c(C)[nH]c(/C=C2\C(=O)Nc3ccc(Cl)cc32)c1C,0.254
9,COc1cc2c(cc1OC)-c1[nH]nc(Nc3cccc(F)c3)c1C2 [PDGF receptor tyrosine kinase inhibitor IV],0.288
10,CC(C)(C)NC(=O)[C@H]1CC[C@H]2[C@@H]3CC[C@H]4NC(=O)C=C[C@]4(C)[C@H]3CC[C@]12C [Finasteride],1.3
11,COc1ccc(C2=N[C@@H](c3ccc(Cl)cc3)[C@@H](c3ccc(Cl)cc3)N2C(=O)N2CCNC(=O)C2)c(OC(C)C)c1 [Nutlin-3],0.825
12,OCCn1cc(-c2cnc3nnn(Cc4ccc5ncccc5c4)c3n2)cn1,1.05
13,CC[C@]1(O)C[C@@H]2CN(CCc3c([nH]c4ccccc34)[C@@](C(=O)OC)(c3cc4c(cc3OC)N(C)[C@H]3[C@@](O)(C(=O)OC)[C@H](OC(C)=O)[C@]5(CC)C=CCN6CC[C@]43[C@@H]65)C2)C1 [Vinblastine sulfate],0.52
14,Cn1nnc2c(C(N)=O)ncn2c1=O [temozolomide],1.2
15,Cc1cnc(-c2cnc(NCCNc3ccc(C#N)cn3)nc2-c2ccc(Cl)cc2Cl)[nH]1,1.05
16,O=C([O-])c1ccccc1O.[Na+] [Sodium salicylate],0.785
17,Nc1[nH]nc2nnc(-c3c(-c4ccccc4)nn4ccccc34)cc12 [ERK inhibitor II],0.847
18,CO[C@@]12[C@H](COC(N)=O)C3=C(C(=O)C(C)=C(N)C3=O)N1C[C@@H]1N[C@@H]12 [Mitomycin C],0.35

# Tested on: TOV-21G
# Test: as above
# Settings: 10 µM; 48 h
# Summary of the method: as §1
row,SMILES,cell viability
1,CC1(C)CCC(C)(C)c2cc(NC(=O)c3ccc(C(=O)O)cc3)ccc21 [tamibarotene],1.49
2,CC(=O)N[C@@H](CSC(=O)[C@]1([C@@H](O)C(C)C)NC(=O)[C@H](C)[C@@H]1O)C(=O)O [Lactacystin],0.482
3,CCCCC(=O)Oc1ccccc1C(=O)O [Valeryl salicylate],1.01
4,CCCOc1ccccc1-c1nc2[nH]nnc2c(=O)[nH]1 [Zaprinast],1.03
5,CS(=O)(=O)c1ccc(C(=O)Nc2ccc(Cl)c(-c3ccccn3)c2)c(Cl)c1 [Vismodegib],0.897
6,CCOC(=O)C1=C(N)Oc2ccc(Br)cc2C1C(C#N)C(=O)OCC (configuration not stated),0.998
7,CCN(CC)CC(=O)Nc1c(C)cccc1C [Lidocaine],1.4
8,O=c1cc(N2CCOCC2)oc2c(-c3ccccc3)cccc12,0.52 and 0.519
9,COc1ccc(OC)c2c(=S)c3ccccc3[nH]c12,1.14
10,COc1c(C=O)c(O)cc2c1C(=O)c1ccccc1C2=O [Damnacanthal],0.974 ± 0.19
11,CC(C)C(C(=O)O)N1C(=O)C(=Cc2ccc(Br)cc2)SC1=S (configuration not stated),1.16
12,"CC/C(=C(\c1ccccc1)c1ccc(OCCN(C)C)cc1)c1ccccc1 [Tamoxifen, citrate]",0.868
13,CC(=N)NCc1cccc(CN)c1,0.992
14,N#CC(=C(/N)Sc1ccccc1N)/C(C#N)=C(/N)Sc1ccccc1N,0.824 and 1.02
15,Nc1nc2c(nc(Sc3ccc(Cl)cc3)n2C2O[C@@H]3CO[P+](O)(S)OC3[C@@H]2O)c(=O)[nH]1 (some centres not stated),0.856 ± 0.084
16,CC(C)(C)c1cc(O)ccc1O [t-Butylhydroquinone (BHQ)],1.11
17,COC(=O)CNC(=O)C(=O)OC [Dimethyloxalylglycine],0.917
18,NC(=O)Nc1sc(-c2ccccc2)cc1C(N)=O [IKK-2 inhibitor VI],0.476

row,SMILES,cell viability
1,O=Cc1ccc(N2CCOCC2)cc1O,0.993
2,CC(C)C(=O)Nc1ccc([N+](=O)[O-])c(C(F)(F)F)c1 [Flutamide],1.09
3,CN(C)CC(=O)Nc1ccc2[nH]c(=O)c3ccccc3c2c1,0.882
4,c1ccc2c(-c3cnn4cc(-c5ccc(N6CCNCC6)cc5)cnc34)ccnc2c1,0.344
5,C[C@@H](N)[C@H]1CC[C@H](C(=O)Nc2ccncc2)CC1,0.922 and 0.973
6,COc1ccc(COc2ccc(Cc3cnc(N)nc3N)cc2OC)cc1 [cFMS Receptor Tyrosine Kinase Inhibitor],1.01
7,C[n+]1ccc(-c2c3nc(c(-c4cc[n+](C)cc4)c4ccc([nH]4)c(-c4cc[n+](C)cc4)c4ccc([nH]4)c(-c4cc[n+](C)cc4)c4nc2C=C4)C=C3)cc1,0.79
8,CCN(CC)CCNC(=O)c1c(C)[nH]c(/C=C2\C(=O)Nc3ccc(Cl)cc32)c1C,0.222
9,COc1cc2c(cc1OC)-c1[nH]nc(Nc3cccc(F)c3)c1C2 [PDGF receptor tyrosine kinase inhibitor IV],0.297
10,CC(C)(C)NC(=O)[C@H]1CC[C@H]2[C@@H]3CC[C@H]4NC(=O)C=C[C@]4(C)[C@H]3CC[C@]12C [Finasteride],0.952
11,COc1ccc(C2=N[C@@H](c3ccc(Cl)cc3)[C@@H](c3ccc(Cl)cc3)N2C(=O)N2CCNC(=O)C2)c(OC(C)C)c1 [Nutlin-3],0.413
12,OCCn1cc(-c2cnc3nnn(Cc4ccc5ncccc5c4)c3n2)cn1,1.18
13,CC[C@]1(O)C[C@@H]2CN(CCc3c([nH]c4ccccc34)[C@@](C(=O)OC)(c3cc4c(cc3OC)N(C)[C@H]3[C@@](O)(C(=O)OC)[C@H](OC(C)=O)[C@]5(CC)C=CCN6CC[C@]43[C@@H]65)C2)C1 [Vinblastine sulfate],0.427
14,Cn1nnc2c(C(N)=O)ncn2c1=O [temozolomide],1.12
15,Cc1cnc(-c2cnc(NCCNc3ccc(C#N)cn3)nc2-c2ccc(Cl)cc2Cl)[nH]1,0.888
16,O=C([O-])c1ccccc1O.[Na+] [Sodium salicylate],1.27
17,Nc1[nH]nc2nnc(-c3c(-c4ccccc4)nn4ccccc34)cc12 [ERK inhibitor II],0.734
18,CO[C@@]12[C@H](COC(N)=O)C3=C(C(=O)C(C)=C(N)C3=O)N1C[C@@H]1N[C@@H]12 [Mitomycin C],0.213
